Measured values: PMC4336329 (PLoS ONE, 2015)
The campaign covered roughly 310,000 compounds. About 14,000 (4.5%) showed an effect of 50% or more. The effect is printed as a negative number. Many of the other results were omitted from the sample, so strong results are more common in it than they were.

molecular target: human ether-à-go-go-related gene (hERG) potassium channel (human, UniProt Q12809); assay: primary screen, population patch clamp on CHO cells stably expressing hERG; higher = less effect of the substance
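Also: peak tail current of the secondary pulse compared with the same well before compound.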

Sequence of human ether-à-go-go-related gene (hERG) potassium channel (Q12809 whole entry, looked up): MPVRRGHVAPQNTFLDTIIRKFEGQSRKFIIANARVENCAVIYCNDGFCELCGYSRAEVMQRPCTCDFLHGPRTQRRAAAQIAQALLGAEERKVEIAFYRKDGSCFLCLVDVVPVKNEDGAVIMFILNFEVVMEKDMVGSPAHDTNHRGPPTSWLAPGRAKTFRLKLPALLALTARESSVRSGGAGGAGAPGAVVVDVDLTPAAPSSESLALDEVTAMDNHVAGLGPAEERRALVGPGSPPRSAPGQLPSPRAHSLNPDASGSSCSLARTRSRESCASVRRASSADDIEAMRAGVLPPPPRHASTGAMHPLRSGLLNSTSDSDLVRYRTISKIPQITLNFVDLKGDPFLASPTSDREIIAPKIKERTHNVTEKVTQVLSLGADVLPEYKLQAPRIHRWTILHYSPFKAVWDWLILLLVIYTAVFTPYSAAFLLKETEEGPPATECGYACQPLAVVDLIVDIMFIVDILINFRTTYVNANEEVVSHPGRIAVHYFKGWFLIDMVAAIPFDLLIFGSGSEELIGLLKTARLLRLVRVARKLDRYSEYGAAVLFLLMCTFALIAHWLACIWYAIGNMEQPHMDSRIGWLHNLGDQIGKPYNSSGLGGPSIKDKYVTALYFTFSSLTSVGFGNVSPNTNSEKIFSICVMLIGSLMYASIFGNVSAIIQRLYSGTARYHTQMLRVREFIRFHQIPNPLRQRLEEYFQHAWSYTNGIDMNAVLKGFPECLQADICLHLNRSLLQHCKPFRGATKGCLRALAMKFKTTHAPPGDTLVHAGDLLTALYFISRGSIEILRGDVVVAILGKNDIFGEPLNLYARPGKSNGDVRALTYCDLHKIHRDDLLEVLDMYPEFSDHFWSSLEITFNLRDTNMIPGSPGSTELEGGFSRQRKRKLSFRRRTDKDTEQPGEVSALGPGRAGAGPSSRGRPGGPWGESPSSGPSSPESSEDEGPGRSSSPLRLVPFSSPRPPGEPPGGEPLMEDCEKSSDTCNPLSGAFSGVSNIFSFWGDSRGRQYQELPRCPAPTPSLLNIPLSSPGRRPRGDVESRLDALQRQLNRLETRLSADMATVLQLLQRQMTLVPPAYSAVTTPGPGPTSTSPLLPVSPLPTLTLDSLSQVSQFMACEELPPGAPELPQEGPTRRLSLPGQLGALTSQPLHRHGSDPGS

Row | Structure (SMILES) | hERG current change (%, negative = inhibition) at 10uM
1 | Cc1ccc(NC(=S)N(CCN2CCCCC2)Cc2ccco2)cc1Cl | -51.1%
2 | CN1CCN(C(=O)CC2(CC(=O)O)CCCC2)CC1.Cl | -1.66%
3 | O=C(CCOc1ccccc1)N1CCN(S(=O)(=O)c2cccs2)CC1 | -9.15%
4 | Cc1ccc(S(=O)(=O)NC(=NCC(=O)O)c2ccccc2)cc1 | 2.94%
5 | CN(C(=O)Cc1c(C(=O)O)n(C)c2ccccc12)c1ccc(F)cc1 | 19.8%
6 | Cc1occc1-c1nnc(SCC(=O)NCCc2ccccc2)o1 | -11.5%
7 | Cc1cc(C(=O)Nc2ccc3c(c2)CCC3)c2ccccc2n1 | 10.8%
8 | COc1ccc(/C=C2/CCc3ccccc3C2=O)cc1OC | -19.8%
9 | COc1ccc(C(CNC(=O)c2cc3c(s2)CCCC3)N2CCOCC2)cc1 (stereo not drawn) | -23.5%
10 | CCc1ccc(-c2nc(CSCC(=O)N3CCN(c4ccccn4)CC3)c(C)o2)cc1 | -50.7%
11 | COc1ccc(C(=O)C2CCCN(Cc3cn[nH]c3-c3ccccc3)C2)cc1OC (stereo not drawn) | -74%
12 | CCOC(=O)N1CCC(n2c(SCC(=O)N3CCCC3)nc3ccccc3c2=O)CC1 | -20.9%
13 | Cc1cc(OCc2cccc(S(=O)(=O)N3CCOCC3)c2)ccc1Cl | -9.12%
14 | CC(C)C(=O)Nc1ccc(NC(=O)c2ccc(COc3ccccc3)cc2)cc1 | 16.3%
15 | CC(=O)N1N=C(c2ccc(Cl)cc2)CC1c1ccco1 (stereo not drawn) | 7.11%
16 | CC[C@@H](CCC=C(C)C)C(=O)N(Cc1ccccc1)c1ccccc1 | 3.94%
17 | CC(=O)c1ccc(OCC(=O)OC(C)C(=O)NC2CCCCC2C)cc1 (stereo not drawn) | 26.9%
18 | Cc1ccc(CC(=O)N(C)CC(=O)N(CC(C)C)c2c(N)n(CC(C)C)c(=O)[nH]c2=O)cc1C | -2.54%
19 | COc1ccc(CCn2c(-c3ccccc3)nc3c(c(=O)c4ccccc4n3C)c2=O)cc1 | 11.3%
20 | CCOc1ccccc1NC(=O)COC(=O)C(Cc1ccccc1)NC(=O)c1ccco1 (stereo not drawn) | -8.33%
21 | O=C(Cn1ccsc1=NC(=O)c1ccco1)c1ccccc1 | -6.93%

Row | Structure (SMILES) | hERG current change (%, negative = inhibition) at 10uM
22 | CCCCCc1c(O)nc(SCCN(CC)CC)[nH]c1=O.Cl | 9.87%
23 | O=C(CCCN1C(=O)C2CCCCN2C1=O)N1CCN(c2ccc([N+](=O)[O-])cc2)CC1 (stereo not drawn) | -74.7%
24 | CCOC(=O)CNC(=O)N1CCC(CCOc2ccccc2)(C(=O)OCC)CC1 | 1.83%
25 | O=C(C1CCCN(S(=O)(=O)c2cccs2)C1)N1CCC(N2CCCCC2)CC1 (stereo not drawn) | -61.7%
26 | CCOC(=O)C1(C(F)(F)F)N=C(N(C)C)OC(N(C)C)=N1 | 5.29%
27 | O=C(CC1C(=O)NCCN1Cc1cccc(F)c1F)NC1CCCCCC1 (stereo not drawn) | -10.6%
28 | CCOC(=O)C1(CCOc2ccccc2)CCN(C(C)CSC)CC1 (stereo not drawn) | -55.3%
29 | CCOc1ccc(-c2cc(C(=O)NCCCn3ccnc3)c3cc(Br)ccc3n2)cc1 | 7.06%
30 | CCOc1ccc2nc(NC(=O)c3ccccn3)sc2c1 | 6.42%
31 | COc1ccc(-c2n[nH]c(=S)n2-c2ccc(C)cc2)cc1 | 8.3%
32 | COc1cc([N+](=O)[O-])ccc1NC(=O)CN1CCOCC1 | 9.44%
33 | Cc1ccc(C(=O)OCC(=O)Nc2ccc3[nH]c(=O)[nH]c3c2)cc1S(=O)(=O)N1CCOCC1 | 4.19%
34 | Cl.O=C1Cc2ccccc2Sc2cc(OCCCN3CCCCC3)ccc21 | -69.8%
35 | CCOC(=O)N1CCN(C(=O)c2cc3cc(F)ccc3[nH]2)CC1 | -19.8%
36 | C=CCOc1ccccc1CNc1ccccc1C | -15.7%
37 | COc1cc(C(=O)N2CCN(c3ccc(C)cc3C)CC2)cc(OC)c1OC | -19.7%
38 | COC(=O)C1=C(C)N(Cc2ccccc2)C(=O)N[C@H]1c1ccccc1 | -13.5%
39 | Cc1ccccc1N1CCN(C2CCCN(C(=O)c3csc(C(C)C)n3)C2)CC1 (stereo not drawn) | -43%
40 | CCCCn1c(CCNC(=O)CC)nc2ccccc21 | -11.2%
41 | Cc1ccc(OCC(=O)N2CCN(Cc3cccnc3)CC2)cc1.O=C(O)C(=O)O | 17.7%
42 | Nn1c(Nc2ccccc2)nc2ccccc2c1=O | 14.2%
